Assay outcomes deposited in PubChem by Buhrlage Lab, Dana-Farber Cancer Institute and Novartis Institutes for BioMedical Research (Cambridge, Mass).
UCHL1 block – inhibitors of human UCHL1 deubiquitinase; hit rate 0.2% among 47,000; AID 1645859; purified UCHL1, Ub-rhodamine cleavage fluorescence; inhibition, % at 20 µM
OTUD3 inh – inhibitors of human OTUD3 deubiquitinase. Q5T2D3. purified OTUD3, Ub-rhodamine fluorescence, 2 h. inhibition, % at 25 µM. hit rate 0.7% among 47,000
USP7 inh – blocks human USP7 ubiquitin-rhodamine cleavage. AID 1645854. hit rate 0.3% among 47,000. purified USP7, Ub-rhodamine cleavage fluorescence. inhibition, % at 20 µM. Q93009
USP10 inh – blocks human USP10 ubiquitin-rhodamine cleavage; Q14694; hit rate 1.1% among 47,000; inhibition, % at 20 µM; purified USP10, Ub-rhodamine fluorescence, 60 min
An asterisk follows results filed as active. Rows were chosen to be rich in hits. Some 1.7% of all compounds tested hit in one or more screens of this group. No stated cut-off is given here; in the data, active means inhibition above about 30%; inactive means the rest.

SMILES	UCHL1 block	OTUD3 inh	USP7 inh	USP10 inh
Cc1nc2c(-c3ccc(Cl)cc3)c[nH]n2c(=O)c1Cc1ccccc1	12	11	-21	65*
COc1cc2c(cc1OC)-c1cc(Nc3ccc(Br)cc3)nc(=O)n1CC2	-3	-5	7	43*
Cn1c(-c2c(N)n(CCCN3CCCC3=O)c3nc4ccccc4nc23)nc2ccccc21	-12	-19	-9	-4
CC1(O)CC(=O)c2c(cc3cc(O)cc(O)c3c2O)C1 (centres undefined)	93*	75*	94*	79*
O=C(NCc1cccc(NC(=O)C2CC2)c1)Nc1cccc2ccccc12	1	42*	3	13
CSC1SCC2C(=O)N(C)C(C(C)C(C)C)C(=O)OCC(NC(=O)c3cnc4ccccc4n3)C(=O)NC(C)C(=O)N(C)C1C(=O)N(C)C(C(C)C(C)C)C(=O)OCC(NC(=O)c1cnc3ccccc3n1)C(=O)NC(C)C(=O)N2C (centres undefined)	7	2	18	38*
Cc1ccc(-c2cc(C(=O)Nc3ccc4c(c3)OCCO4)c3ccccc3n2)o1	8	8	-16	0
Cc1ccc(-c2cc(C(F)F)n3ncc(C(=O)Nc4ccc(O)cc4)c3n2)cc1	8	9	14	44*
O=C(CSc1ccc(N2CCOCC2)nn1)Nc1ccc(Cl)cc1	0	-12	-5	-3
COc1cc(OC)c(NC(=O)Cn2c(=O)n(Cc3ccccc3Cl)c(=O)c3cc(OC)c(OC)cc32)cc1Cl	0	24	3	36*
O=C(NC1CCCCC1)C1=CCN(Cc2ccccc2)CC1	-6	-17	-7	-7
Clc1ccccc1CSc1nnc(C2CCCCC2)n1Cc1ccccc1	6	23	-55	17
COc1cccc(C(=O)Nc2ccc(SC(C(=O)Nc3ccccc3)c3ccccc3)cc2)c1 (centres undefined)	-30	-79	-19	-14
O=C(Nc1ccc2c(c1)OCCO2)c1cccc2nc3ccccc3nc12	8	31*	9	1
CCOc1ccc2c(c1)c(=O)c(C(=O)c1ccccc1)cn2CC(=O)Nc1ccc(Cl)cc1	6	-8	30	47*
Cc1ccccc1C(=O)N1CCCN(c2ccc(S(C)(=O)=O)cc2)CC1	-4	-13	1	-1
CCC(=O)N1c2ccccc2NC2=C(C(=O)CC(c3cccc([N+](=O)[O-])c3)C2)C1c1ccco1 (centres undefined)	3	-7	-10	4
CCCCCCCCCCCC1=C(O)C(=O)C=C(O)C1=O	8	94*	50*	80*
Cc1nc(N2CCCC2)ncc1-c1cc(=O)[nH]c(Nc2ccc(Cl)cc2Cl)n1	3	8	14	51*
COC(=O)c1ccc2c(=O)n(CCCCCC(=O)N3CCN(c4ccccn4)CC3)c(=O)[nH]c2c1	-5	-1	-3	-1
O=C(NCc1ccco1)c1ccc(Oc2cc(Cl)cc(Cl)c2)o1	3	2	1	13
Cc1ccc2c(c1)C(=O)N1CCCC1C(=O)N2CC(=O)N1CCC(C)CC1 (centres undefined)	0	4	1	0
CCCC[C@@H](C)/C=C(C)/C=C(\C)C(=O)NC1=C[C@](O)(/C=C/C=C/C=C/C(=O)NC2=C(O)CCC2=O)[C@@H]2O[C@@H]2C1=O	34*	69*	26	6
Cc1c(C(=O)OCC(=O)Nc2ccc3c(c2)OCO3)oc2ccc(Br)cc12	0	0	3	35*
CC(C)[C@H]1CC[C@@]2(CO2)[C@H]2C(=O)OCC(C(=O)O)=C[C@H]12	3	55*	4	3
SMILES	UCHL1 block	OTUD3 inh	USP7 inh	USP10 inh
CCc1c(Cl)c(O)c(Cl)c(O)c1C(=O)O[C@H]1C(C)O[C@@H](OC/C2=C\C=C\CC(O)/C(C)=C/C(CC)C(O[C@@H]3OC(C)(C)[C@H](O)C(OC(=O)C(C)C)[C@@H]3O)/C(C)=C/C(C)=C/CC(C(C)O)OC2=O)[C@@H](OC)C1O (some centres undefined)	0	32*	2	15
COc1ccc(NC(=O)Cn2c(=O)n(Cc3ccco3)c(=O)c3ccc(C(=O)NC4CCCC4)cc32)cc1	1	9	13	49*
O=C(Nc1ccccc1)C1CCCN(c2cnc3nccnc3c2)C1 (centres undefined)	-48	-100	-51	-6
c1ccc(CN(Cc2ccccc2)c2c3c(nc4ncnn24)CCC3)cc1	5	11	-3	4
Cc1cc(C)c2sc(N(CCN(C)C)C(=O)CS(=O)(=O)c3ccccc3)nc2c1	1	1	2	-2
COc1ccc(NC(=O)Cn2c(=O)n(CCC(=O)NC3CCCC3)c(=O)c3ccccc32)cc1Cl	1	1	-2	0
Cc1nn(-c2ccc(Cl)cc2)c2[nH]c(=O)c(CNc3ccc4c(c3)OCCO4)cc12	11	-39	30	18
COc1ccc(OC)c(NC(=O)Cn2c(=O)n(CC3CCC(C(=O)NCCc4ccccc4)CC3)c(=O)c3ccccc32)c1 (centres undefined)	0	93*	9	29
COc1cc(C)cc2c1C(=O)c1c(cc(O)c(Cl)c1O)C2=O	73*	76*	72*	5
Cc1ccc(S(=O)(=O)Nc2ccccc2C(=O)Nc2nc3ccc(Br)cc3s2)cc1	53*	84*	89*	93*
COc1ccccc1CNC(=O)CCCn1c(=O)c2ccccc2n(CC(=O)N2CCN(c3ccccc3)CC2)c1=O	1	2	1	7
O=C(CSc1c[nH]c2ccccc12)Nc1ccc2c(c1)OCO2	2	-8	-4	2
FC(F)(F)c1ccc(Nc2nnnc3ccccc23)cc1	29	0	60*	47*
CC(C)c1ccc(NC(=O)COC(=O)c2ccc(NS(=O)(=O)c3ccc4c(c3)OCCO4)cc2)cc1	4	-12	17	51*
Cc1ccc2[nH]c(=O)c(-c3nc4ccc(C)cn4c3NCc3ccc(F)cc3)cc2c1	13	9	51*	47*
O=C(Cn1c(=O)n(CC(=O)NC2CCCC2)c(=O)c2ccccc21)Nc1ccc(F)cc1	-2	41*	2	16
CC(=O)c1ccc(NC(=O)CC2C(=O)Nc3nc4ccccc4n32)cc1 (centres undefined)	4	0	4	2
CCOC(=O)c1c(S(=O)(=O)NCC(=O)Nc2ccc(F)cc2)c(C)n(C)c1C	1	4	1	0
Cc1ccc(NC(=O)Cn2c(C)ccc(NC(=O)Nc3cccc(C)c3)c2=O)cc1	-6	-1	5	5
Cc1ccccc1CC(=O)N1CCC(c2nc(C(=O)N3CCCC3)c(C)o2)CC1	0	6	2	0
COc1ccc(N2CCN(CC(O)COCc3ccc(Cl)cc3)CC2)cc1 (centres undefined)	-3	-4	-8	0
O=C(Cn1c(-c2nc(-c3cccc(F)c3)no2)cccc1=O)NCc1ccco1	13	25	5	38*
